The values that follow come from the supplement of paper PMC11732987, “Enantioselective OTUD7B fragment discovery through chemoproteomics screening and high-throughput optimisation” (Communications Chemistry, 2025).

Common to all, as to assay: log2 ratio of Biotin-Ahx-Ub-VS probe labelling (fragment/DMSO); higher = less target engagement (more negative = stronger competition), active = hit call of the paper (q ≤ 0.05, log2 ratio ≤ -1)
Conditions in all cases: compound concentration: 200 uM; treatment time: 3 h

Assay [1] addresses T1, USP42 (UniProt Q9H9J4).
T1 sequence (whole entry): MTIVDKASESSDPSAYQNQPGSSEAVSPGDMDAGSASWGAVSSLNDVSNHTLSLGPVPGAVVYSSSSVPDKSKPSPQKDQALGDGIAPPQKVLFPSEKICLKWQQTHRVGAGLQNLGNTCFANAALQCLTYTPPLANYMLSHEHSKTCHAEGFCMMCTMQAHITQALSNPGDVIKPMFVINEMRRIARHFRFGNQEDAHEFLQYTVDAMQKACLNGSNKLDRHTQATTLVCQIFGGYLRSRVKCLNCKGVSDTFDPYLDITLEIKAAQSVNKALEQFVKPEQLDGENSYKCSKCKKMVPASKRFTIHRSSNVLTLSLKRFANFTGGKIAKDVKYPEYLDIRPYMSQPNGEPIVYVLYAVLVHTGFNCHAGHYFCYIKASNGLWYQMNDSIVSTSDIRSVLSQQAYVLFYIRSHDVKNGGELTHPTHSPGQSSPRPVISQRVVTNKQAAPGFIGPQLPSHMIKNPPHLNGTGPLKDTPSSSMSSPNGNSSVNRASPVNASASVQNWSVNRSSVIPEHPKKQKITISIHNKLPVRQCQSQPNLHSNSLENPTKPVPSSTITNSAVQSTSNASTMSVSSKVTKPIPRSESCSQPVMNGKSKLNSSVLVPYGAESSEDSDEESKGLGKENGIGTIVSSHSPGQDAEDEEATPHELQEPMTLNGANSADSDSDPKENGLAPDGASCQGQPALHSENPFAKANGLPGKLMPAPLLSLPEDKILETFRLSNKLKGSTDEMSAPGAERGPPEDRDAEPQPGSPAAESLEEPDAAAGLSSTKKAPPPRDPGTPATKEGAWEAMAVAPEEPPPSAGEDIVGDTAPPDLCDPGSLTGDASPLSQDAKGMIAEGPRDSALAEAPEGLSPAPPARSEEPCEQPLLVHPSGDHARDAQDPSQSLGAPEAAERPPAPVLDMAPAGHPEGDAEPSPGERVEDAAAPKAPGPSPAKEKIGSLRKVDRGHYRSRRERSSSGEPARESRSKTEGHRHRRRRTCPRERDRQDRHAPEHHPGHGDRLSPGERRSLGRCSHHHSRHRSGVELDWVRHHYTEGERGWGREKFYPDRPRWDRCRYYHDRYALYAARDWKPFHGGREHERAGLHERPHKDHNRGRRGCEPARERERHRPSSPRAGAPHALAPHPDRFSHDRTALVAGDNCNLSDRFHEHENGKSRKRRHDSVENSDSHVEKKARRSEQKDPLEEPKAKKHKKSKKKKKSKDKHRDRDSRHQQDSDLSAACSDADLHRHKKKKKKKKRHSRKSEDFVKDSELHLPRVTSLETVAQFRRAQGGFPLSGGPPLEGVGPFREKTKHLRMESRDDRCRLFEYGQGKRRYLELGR
In outline: (§1)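 Global-median-normalised Spectronaut label-free quantities were compared by unpaired t-test, and values are average log2 ratios of fragment over vehicle. Only proteins with ≥2 unique peptides were used. HEK293T lysate (495 µg per sample) was treated in triplicate with fragment at 200 µM or vehicle for 3 h and then with Biotin-Ahx-Ub-VS at 0.5 µM final for 1 h. Labelled DUBs were then NeutrAvidin-enriched, digested with LysC and trypsin, and run by diaPASEF LC-MS/MS.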

Assay [2] deals with USP46 (UniProt P62068). In outline:
as §1

For assay [3], the target named is T2, USP47 (UniProt Q96K76).
T2 sequence (whole entry): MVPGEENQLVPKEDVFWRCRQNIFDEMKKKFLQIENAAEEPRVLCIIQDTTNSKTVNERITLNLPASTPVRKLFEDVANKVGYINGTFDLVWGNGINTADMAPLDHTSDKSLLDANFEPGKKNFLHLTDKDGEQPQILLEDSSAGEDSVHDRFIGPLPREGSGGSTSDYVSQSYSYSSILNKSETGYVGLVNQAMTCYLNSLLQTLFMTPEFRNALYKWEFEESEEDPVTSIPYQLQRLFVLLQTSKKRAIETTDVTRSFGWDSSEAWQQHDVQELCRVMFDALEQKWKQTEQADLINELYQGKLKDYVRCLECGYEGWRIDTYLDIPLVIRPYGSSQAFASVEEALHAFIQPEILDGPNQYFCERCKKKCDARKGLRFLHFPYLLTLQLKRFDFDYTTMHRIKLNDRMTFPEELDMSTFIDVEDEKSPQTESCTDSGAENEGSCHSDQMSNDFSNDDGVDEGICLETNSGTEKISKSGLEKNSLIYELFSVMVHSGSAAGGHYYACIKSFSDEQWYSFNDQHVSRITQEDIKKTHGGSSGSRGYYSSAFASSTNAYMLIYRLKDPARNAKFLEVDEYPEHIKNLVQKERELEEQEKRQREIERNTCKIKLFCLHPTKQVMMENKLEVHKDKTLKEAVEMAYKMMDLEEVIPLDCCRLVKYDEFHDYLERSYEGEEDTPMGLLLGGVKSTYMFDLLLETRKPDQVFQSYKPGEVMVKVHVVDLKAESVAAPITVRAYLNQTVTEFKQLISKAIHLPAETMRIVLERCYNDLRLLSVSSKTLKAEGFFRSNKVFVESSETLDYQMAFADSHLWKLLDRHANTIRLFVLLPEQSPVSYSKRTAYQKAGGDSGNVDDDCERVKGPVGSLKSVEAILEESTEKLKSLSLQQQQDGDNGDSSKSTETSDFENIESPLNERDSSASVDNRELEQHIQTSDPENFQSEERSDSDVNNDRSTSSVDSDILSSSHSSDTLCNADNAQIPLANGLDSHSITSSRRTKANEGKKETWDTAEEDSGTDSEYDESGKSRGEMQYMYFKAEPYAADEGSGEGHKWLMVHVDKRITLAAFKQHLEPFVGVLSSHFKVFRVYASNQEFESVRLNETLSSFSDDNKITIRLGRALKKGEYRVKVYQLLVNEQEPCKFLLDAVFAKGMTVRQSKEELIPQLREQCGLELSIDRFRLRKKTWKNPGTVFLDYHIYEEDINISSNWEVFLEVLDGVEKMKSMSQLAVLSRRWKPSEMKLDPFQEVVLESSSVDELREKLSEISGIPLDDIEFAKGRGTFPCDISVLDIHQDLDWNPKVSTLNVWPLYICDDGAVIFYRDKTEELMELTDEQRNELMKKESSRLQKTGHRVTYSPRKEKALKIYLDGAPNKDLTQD
In outline: as §1

Assay [4] concerns the target T3, USP48 (UniProt Q86UV5).
T3 sequence (whole entry): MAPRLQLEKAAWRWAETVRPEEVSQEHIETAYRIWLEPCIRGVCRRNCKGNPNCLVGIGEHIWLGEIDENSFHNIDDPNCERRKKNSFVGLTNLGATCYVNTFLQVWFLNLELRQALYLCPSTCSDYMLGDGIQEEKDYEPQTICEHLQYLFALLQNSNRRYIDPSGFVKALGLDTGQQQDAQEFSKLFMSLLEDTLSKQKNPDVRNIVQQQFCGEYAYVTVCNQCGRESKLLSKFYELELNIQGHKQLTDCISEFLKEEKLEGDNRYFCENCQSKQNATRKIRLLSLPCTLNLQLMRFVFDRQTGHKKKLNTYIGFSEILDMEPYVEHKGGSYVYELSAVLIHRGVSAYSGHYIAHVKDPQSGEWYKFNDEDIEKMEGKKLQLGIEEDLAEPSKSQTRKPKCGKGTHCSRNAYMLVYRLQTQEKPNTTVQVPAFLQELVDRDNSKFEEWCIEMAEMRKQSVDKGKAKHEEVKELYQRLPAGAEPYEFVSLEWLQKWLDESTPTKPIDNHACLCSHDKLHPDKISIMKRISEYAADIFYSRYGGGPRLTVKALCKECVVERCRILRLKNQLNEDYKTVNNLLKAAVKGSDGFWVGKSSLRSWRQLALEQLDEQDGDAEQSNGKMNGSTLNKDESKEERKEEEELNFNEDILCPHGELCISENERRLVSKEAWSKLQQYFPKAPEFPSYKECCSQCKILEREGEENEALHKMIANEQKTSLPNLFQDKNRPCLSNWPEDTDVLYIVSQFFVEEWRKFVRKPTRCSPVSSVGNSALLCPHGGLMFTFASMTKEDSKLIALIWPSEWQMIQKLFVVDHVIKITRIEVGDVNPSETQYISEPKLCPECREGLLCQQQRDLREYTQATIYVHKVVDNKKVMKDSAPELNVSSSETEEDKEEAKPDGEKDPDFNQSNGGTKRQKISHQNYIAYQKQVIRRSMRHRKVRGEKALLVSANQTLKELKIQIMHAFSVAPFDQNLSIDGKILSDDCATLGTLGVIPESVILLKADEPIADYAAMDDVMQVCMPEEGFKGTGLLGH
An outline of the steps:
as §1

Assay [5] deals with T4, USP5 (UniProt P45974).
T4 sequence (whole entry): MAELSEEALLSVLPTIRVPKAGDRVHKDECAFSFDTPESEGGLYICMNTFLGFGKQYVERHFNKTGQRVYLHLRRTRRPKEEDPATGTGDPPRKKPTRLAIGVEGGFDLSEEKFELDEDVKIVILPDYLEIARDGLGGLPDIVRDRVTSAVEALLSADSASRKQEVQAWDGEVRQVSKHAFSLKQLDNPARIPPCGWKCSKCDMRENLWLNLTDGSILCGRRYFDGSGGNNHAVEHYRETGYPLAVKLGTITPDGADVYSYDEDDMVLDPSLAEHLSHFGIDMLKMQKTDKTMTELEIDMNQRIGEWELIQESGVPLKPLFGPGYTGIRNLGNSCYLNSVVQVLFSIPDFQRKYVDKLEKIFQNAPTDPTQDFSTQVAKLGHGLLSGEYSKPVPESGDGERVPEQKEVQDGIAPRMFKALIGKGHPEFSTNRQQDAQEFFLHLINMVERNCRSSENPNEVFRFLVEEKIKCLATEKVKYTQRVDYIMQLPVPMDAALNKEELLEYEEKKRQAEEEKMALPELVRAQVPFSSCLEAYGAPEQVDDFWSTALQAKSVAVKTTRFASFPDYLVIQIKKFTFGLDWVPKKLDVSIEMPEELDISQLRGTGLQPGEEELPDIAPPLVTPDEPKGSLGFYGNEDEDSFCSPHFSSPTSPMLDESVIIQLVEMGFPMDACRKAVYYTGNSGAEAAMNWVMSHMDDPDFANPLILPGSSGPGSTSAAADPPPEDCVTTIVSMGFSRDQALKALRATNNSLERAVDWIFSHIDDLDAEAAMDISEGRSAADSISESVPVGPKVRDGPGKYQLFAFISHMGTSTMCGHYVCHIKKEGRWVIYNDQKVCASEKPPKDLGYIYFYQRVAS
In outline: as §1

Assay [6] deals with USP54 (UniProt Q70EL1). An outline of the steps: as §1
Assay [7] has as its target USP7 (UniProt Q93009). In outline: as §1
For assay [8], the target named is T5, USP8 (UniProt P40818).
T5 sequence (whole entry): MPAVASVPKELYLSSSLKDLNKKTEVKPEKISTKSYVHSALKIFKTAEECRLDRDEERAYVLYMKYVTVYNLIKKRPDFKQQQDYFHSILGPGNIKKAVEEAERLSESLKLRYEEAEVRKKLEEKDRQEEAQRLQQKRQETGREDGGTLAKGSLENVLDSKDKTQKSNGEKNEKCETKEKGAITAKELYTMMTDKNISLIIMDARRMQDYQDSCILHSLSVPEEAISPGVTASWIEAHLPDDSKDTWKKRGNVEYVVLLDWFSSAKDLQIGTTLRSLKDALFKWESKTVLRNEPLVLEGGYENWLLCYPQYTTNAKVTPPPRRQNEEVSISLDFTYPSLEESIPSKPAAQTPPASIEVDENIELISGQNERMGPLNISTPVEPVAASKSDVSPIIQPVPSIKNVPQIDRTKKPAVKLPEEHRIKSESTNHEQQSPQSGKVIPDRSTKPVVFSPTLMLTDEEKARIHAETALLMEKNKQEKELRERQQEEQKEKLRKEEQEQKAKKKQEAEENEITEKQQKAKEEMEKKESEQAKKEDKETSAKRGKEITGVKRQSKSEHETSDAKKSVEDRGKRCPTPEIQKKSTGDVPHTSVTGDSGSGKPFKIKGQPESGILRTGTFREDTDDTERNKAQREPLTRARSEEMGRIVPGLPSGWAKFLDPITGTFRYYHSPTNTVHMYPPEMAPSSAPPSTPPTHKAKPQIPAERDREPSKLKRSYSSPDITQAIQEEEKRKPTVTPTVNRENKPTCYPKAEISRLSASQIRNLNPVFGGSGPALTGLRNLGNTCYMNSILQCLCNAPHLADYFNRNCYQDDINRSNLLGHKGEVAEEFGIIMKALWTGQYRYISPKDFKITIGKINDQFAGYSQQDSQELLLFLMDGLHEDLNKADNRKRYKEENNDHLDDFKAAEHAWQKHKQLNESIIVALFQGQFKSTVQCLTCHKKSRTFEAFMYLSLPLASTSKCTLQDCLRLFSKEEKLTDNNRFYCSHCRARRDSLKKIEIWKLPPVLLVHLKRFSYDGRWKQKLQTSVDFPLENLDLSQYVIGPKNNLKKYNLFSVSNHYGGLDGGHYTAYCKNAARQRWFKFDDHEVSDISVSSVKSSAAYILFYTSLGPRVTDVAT
In outline:
as §1

For assay [9], the target named is USP9X (UniProt Q93008). An outline of the steps: as §1
Assay [10] addresses UniProt O00487. An outline of the steps: as §1

A number with no mark means an inactive call.

USP46, sequence (P62068 whole entry): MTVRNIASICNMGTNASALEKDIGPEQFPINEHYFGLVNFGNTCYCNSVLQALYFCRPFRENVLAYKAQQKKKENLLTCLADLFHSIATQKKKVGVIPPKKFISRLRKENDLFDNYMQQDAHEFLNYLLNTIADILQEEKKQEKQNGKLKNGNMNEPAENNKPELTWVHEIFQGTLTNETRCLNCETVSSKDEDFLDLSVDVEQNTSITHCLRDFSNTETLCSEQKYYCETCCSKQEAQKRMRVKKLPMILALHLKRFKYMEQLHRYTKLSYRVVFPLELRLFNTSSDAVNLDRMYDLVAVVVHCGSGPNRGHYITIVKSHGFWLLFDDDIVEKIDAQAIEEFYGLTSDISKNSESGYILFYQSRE
USP9X, sequence (Q93008 whole entry): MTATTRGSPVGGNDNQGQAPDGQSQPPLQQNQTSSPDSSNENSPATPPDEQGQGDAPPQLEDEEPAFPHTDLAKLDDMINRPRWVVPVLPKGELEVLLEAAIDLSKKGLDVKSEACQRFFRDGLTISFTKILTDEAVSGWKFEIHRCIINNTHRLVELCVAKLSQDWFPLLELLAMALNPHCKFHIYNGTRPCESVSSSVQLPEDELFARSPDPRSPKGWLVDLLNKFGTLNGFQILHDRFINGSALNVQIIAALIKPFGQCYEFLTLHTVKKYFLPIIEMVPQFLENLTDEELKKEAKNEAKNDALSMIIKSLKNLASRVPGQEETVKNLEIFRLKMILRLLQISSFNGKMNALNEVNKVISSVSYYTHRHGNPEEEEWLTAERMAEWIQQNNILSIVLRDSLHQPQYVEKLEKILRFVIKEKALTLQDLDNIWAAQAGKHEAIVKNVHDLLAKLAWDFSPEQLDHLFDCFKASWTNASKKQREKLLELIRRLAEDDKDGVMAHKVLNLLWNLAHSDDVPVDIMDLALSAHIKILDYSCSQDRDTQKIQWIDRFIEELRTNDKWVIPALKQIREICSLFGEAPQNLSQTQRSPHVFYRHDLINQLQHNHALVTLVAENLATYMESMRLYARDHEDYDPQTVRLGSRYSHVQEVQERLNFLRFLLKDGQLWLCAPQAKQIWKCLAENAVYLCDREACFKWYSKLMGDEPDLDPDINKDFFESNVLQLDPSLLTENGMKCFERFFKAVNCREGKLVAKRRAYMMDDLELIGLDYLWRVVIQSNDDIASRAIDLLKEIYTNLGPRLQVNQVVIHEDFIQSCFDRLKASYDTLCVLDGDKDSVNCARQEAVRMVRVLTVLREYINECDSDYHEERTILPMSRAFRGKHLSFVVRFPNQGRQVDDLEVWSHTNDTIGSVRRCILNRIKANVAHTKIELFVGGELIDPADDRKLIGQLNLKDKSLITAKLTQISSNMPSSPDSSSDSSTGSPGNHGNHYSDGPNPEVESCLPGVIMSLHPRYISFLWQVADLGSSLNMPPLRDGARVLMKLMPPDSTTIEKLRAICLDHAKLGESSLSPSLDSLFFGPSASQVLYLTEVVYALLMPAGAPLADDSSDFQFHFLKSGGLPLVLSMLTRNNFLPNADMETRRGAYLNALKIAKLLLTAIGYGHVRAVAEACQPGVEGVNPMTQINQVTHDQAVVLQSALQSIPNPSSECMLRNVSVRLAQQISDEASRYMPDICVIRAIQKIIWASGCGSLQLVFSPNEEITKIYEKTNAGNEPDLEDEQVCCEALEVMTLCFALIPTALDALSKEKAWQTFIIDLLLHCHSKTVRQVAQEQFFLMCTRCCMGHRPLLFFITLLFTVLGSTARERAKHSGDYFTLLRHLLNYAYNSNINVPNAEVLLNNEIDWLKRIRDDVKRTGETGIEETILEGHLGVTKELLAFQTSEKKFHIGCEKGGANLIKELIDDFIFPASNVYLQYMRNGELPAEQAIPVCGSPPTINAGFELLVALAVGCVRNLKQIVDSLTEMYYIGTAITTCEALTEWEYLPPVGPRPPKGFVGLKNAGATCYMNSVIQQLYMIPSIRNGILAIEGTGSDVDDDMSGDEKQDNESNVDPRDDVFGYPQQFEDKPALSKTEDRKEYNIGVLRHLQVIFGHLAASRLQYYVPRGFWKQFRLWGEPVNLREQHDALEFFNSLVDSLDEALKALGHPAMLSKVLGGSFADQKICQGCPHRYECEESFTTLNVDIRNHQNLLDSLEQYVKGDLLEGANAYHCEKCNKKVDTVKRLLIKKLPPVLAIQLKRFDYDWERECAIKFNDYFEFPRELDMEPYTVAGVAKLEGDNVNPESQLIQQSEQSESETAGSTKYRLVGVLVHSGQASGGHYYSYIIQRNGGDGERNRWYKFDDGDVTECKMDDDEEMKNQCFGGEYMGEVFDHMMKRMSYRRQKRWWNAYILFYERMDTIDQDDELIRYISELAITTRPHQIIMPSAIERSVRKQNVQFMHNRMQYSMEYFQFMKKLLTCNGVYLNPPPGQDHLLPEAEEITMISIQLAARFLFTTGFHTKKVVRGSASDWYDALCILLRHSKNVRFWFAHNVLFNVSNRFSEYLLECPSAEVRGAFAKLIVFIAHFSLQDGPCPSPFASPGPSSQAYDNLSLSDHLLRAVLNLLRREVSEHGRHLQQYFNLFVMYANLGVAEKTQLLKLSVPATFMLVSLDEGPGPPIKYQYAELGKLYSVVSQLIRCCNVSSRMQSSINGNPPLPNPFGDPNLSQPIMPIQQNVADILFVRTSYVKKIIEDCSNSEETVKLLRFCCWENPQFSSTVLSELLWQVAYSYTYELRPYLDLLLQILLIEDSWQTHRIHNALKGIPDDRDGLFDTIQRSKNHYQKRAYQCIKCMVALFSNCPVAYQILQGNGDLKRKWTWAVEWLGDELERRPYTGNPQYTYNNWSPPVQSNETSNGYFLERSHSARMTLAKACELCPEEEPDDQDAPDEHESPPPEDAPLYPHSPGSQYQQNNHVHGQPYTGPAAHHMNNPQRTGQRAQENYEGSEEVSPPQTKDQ
USP54, sequence (Q70EL1 whole entry): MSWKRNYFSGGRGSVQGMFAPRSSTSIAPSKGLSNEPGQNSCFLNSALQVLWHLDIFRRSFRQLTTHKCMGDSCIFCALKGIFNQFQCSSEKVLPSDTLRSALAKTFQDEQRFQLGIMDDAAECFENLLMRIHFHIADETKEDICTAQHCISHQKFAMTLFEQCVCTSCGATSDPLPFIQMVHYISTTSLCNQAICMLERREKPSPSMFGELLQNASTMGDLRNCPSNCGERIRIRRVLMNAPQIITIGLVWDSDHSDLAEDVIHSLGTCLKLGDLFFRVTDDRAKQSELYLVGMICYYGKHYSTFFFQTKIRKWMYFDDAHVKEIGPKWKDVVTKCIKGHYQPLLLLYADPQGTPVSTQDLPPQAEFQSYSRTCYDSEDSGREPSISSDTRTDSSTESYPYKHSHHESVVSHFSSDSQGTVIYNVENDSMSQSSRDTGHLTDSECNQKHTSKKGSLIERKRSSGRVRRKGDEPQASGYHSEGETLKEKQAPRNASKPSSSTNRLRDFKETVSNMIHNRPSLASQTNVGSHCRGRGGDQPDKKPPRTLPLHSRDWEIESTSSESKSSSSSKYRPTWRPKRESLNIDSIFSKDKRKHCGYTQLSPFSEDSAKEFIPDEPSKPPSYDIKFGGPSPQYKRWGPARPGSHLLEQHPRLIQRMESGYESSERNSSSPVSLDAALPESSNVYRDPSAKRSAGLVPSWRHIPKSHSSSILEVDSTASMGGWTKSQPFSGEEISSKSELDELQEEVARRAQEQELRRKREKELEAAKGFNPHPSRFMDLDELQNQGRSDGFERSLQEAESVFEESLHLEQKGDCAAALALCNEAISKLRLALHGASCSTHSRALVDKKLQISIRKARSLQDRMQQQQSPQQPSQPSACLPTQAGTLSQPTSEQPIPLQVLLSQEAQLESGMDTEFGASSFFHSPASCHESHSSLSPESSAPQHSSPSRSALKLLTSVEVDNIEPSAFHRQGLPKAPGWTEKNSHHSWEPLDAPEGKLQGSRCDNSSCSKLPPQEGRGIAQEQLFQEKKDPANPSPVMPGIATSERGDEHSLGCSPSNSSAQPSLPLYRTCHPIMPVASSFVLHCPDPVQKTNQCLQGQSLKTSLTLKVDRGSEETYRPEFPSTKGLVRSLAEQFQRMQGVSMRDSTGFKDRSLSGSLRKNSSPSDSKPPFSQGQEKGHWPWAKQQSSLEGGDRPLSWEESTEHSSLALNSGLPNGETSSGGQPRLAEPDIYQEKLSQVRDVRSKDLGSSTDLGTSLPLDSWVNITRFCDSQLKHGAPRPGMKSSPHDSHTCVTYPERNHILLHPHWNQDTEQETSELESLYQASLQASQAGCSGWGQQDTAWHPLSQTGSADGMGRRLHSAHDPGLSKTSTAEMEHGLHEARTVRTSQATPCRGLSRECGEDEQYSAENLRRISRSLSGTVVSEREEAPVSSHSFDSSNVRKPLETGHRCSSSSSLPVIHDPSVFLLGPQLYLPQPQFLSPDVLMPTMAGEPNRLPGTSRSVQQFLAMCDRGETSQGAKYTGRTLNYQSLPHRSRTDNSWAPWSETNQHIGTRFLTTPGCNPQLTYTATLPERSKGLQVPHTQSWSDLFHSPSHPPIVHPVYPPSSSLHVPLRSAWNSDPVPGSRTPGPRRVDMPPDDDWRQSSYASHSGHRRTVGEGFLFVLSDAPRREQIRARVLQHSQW
UniProt O00487, sequence (O00487 whole entry): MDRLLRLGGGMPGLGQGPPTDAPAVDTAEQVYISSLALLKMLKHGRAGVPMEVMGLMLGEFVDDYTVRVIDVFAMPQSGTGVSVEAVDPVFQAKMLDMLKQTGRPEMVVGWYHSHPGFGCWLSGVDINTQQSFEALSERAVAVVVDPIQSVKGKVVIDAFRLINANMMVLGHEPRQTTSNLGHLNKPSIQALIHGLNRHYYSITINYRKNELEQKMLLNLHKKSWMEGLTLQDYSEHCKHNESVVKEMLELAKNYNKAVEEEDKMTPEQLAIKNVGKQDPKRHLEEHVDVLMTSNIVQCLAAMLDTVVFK

As for `O=C(CCl)Nc1cc(Cl)ccc1-n1cncn1`, the “log2 ratio of Biotin-Ahx-Ub-VS probe labelling” value in assay [1] is 0.477; in assay [2] it was -0.691; in assay [3] it was -0.4; in assay [4], -0.638; in assay [5], -0.61; in assay [6] it was 0.943. The “log2 ratio of Biotin-Ahx-Ub-VS probe labelling” value in [7] is -1.33 (active); in assay [8], -0.73; in assay [9] it was -1.04 (active); in assay [10], -0.13.
